Coupling enz: coupling enzyme interference in Giardia aldolase counter-screen; coupling enzyme system counterscreen, AmpLite Red fluorescence; activity change, negative = inhibition, % at 58.2 µM, hits read low; 290,000 compounds, 0.67% hits; in the data active means activity change below about -30%
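Activity here indicates interference with the coupling reaction, not aldolase inhibition. Compounds at 57.5 uM final met coupling enzymes for 10 min at RT; substrate and AmpLite Red detection followed, with a 525/598 nm fluorescence read after 20 min.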
Tau fluor counter: counter-screen for tau fibril formation inhibitors; tau K18 P301L Alexa594 fluorescence, heparin fibrillization; Potency, µM (top dose mostly 57.7 µM), without a hit: at the top dose activity change, negative = decrease; 280,000 compounds, 0.93% hits; further: potency means the concentration at half of the fitted maximal effect; nearly all actives have a fitted effect of over 55% in size
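Human K18 P301L tau (15 uM unlabeled plus 0.24 uM Alexa 594-labeled, final) in 100 mM sodium acetate pH 7 was mixed with compound and 20 uM heparin and incubated 6 hr at 37 C.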
Tau fibril FP: inhibitors of human tau fibril formation | Potency, µM (titrated, usually from 57.7 µM), for inactives: top-dose activity, negative = inhibition, usual class: inhibitors | P10636 | 280,000 compounds, 0.39% hits | K18 P301L tau heparin fibrillization, Alexa594 FP, 6 h | AID 1468; further: potency means the concentration at half of the fitted maximal effect; nearly all actives have a fitted effect of over 55% in size
Target sequence (P10636 561-689 P618L limits assumed): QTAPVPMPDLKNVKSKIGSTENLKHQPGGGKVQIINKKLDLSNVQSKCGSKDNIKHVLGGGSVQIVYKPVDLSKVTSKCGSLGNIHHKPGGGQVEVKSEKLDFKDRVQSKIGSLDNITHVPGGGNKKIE
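Quantitative HTS format: compounds meet 15 uM recombinant K18 P301L tau and Alexa 594-tau tracer in 100 mM sodium acetate pH 7; 20 uM heparin triggers fibrillization at 37 C over 6 hr; FP gives the signal.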
Tau ThT inhib: tau fibrillization inhibition (ThT binding). P10636. recombinant tau K18 P301L (four-repeat tau fragment), heparin-induced fibrillization, ThT fluorescence. Potency, µM (series often up to 57.4 µM), inactives show at the top dose activity, negative = inhibition, hits mostly inhibitors. 270,000 compounds, 2.1% hits; further: potency means the concentration at half of the fitted maximal effect; nearly all actives have a fitted effect of over 55% in size
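Tau K18 P301L fragment (15 uM unlabeled plus 0.24 uM Alexa 594-labeled) in 100 mM sodium acetate pH 7 with compound, fibrillization induced by 20 uM heparin for 6 hr at 37 C. Thioflavin T (30 uM) added, fluorescence read after 1 hr (ex 450, em 510 nm).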
KDM4E inh: blocks human JMJD2E demethylase activity; B2RXH2; JMJD2E catalytic domain, FDH-coupled NADH fluorescence (FDH is formaldehyde dehydrogenase); Potency, µM (titrated, usually from 57.1 µM), without a hit: at the highest dose activity change, negative = inhibition, hits mostly inhibitors; 230,000 compounds, 1.6% hits; active means well fitted inhibition curve with a large enough effect, not every such curve was filed as active; inconclusive means small, poorly fitted or top-dose-only effect, or another doubt; inactive means no such curve, though single readings can be large or run the other way;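 further: potency means the concentration at half of the fitted maximal effect; 0% = wells with enzyme and -100% = buffer wells without enzyme; nearly all actives have a fitted effect of over 50% in size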
Target sequence (B2RXH2 1-337 limits assumed): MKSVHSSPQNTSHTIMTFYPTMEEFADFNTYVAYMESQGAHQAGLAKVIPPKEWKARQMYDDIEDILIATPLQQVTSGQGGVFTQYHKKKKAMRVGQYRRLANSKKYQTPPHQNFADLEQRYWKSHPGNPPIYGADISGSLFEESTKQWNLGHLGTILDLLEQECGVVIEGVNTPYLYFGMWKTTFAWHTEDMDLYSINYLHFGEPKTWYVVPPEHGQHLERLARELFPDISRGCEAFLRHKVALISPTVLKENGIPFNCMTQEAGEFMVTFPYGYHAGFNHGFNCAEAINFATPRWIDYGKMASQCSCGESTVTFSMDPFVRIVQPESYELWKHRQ
* = called active by the depositor; ? = inconclusive; nt = not tested or not shown; [ ] = remark or other dose. Hits are enriched below; roughly 3% of the tested compounds scored in any of these assays. Unless noted, the call rests on the fitted dose curve; in most records, active means well fitted curve in the direction sought with a large enough effect; inconclusive means small, poorly fitted or top-dose-only effect, or another doubt; inactive means no such curve, though single readings can be large; an effect the other way counts as inactive or inconclusive. Unless noted, on the % scale 0 is the no-effect control and ±100 the full control effect.

SMILES	Coupling enz	Tau fluor counter	Tau fibril FP	Tau ThT inhib	KDM4E inh
COc1ccc(C2(CNC(=O)C(=O)Nc3ccccc3C)CCCC2)cc1OC	nt	-9.0%	6.7%	-7.1%	nt
COc1ccc(C(=O)N/N=C/c2ccc(OC(=O)c3cccc4ccccc34)c([N+](=O)[O-])c2)cc1	-3.2	?	-1.6%	5.01µM*	-4.9%
CSc1cccc(Nc2cc(C(=O)NCCc3ccc(Cl)cc3)c3ccccc3n2)c1	nt	3.55µM*[quencher]	?	-11.5%	nt
CCOC(=O)c1cc(NC(=O)c2ccccc2)c(=O)oc1C(F)(F)F	2.6	1.9%	-16.7%	1.4%	-2.0%
CC1(OC(=O)C2CCCC2)C(=O)C=C2C=C(c3ccsc3)N(c3cccc(C#N)c3)C=C2C1=O (configuration not stated)	-3.7	2.1%[11.6 µM]	0.3%[11.6 µM]	0.9%[11.5 µM]	?
Cc1ccc(C)c(CN2C(=O)c3ccccc3S(=O)c3ccc(C(=O)NCc4ccco4)cc32)c1 (configuration not stated)	nt	-18.5%	-2.8%	0.1%	nt
CCOC(=O)CN1C(=O)S/C(=C/c2ccc(N3CCCCC3)o2)C1=O	-21.7	-6.0%	0.0%	?	-1.1%
CC(/C=N/Nc1nnc2c(n1)[nH]c1ccccc12)=C\c1ccco1	-1.5	?	-12.4%	6.31µM*	0.6%
COC(=O)N1C2CC3(C)CC(=O)CC1(C)C3c1ccccc12 (configuration not stated)	-4.6	-14.7%[11.6 µM]	-0.6%[11.6 µM]	-5.3%[11.5 µM]	3.5%[11.4 µM]
COc1ccc(/C=C2\SC(=S)N(CCCC(=O)NNC(=O)c3ccccc3O)C2=O)cc1	7.1	-25.1%	?	?	-10.2%
COc1ccc2nc(NC(=O)c3nc(S(=O)(=O)Cc4ccc(C)cc4)ncc3Cl)sc2c1	nt	?	-7.2%	5.62µM*	nt
O=C1NC(=S)CN1c1ccccc1	-1.2	-19.3%	?	31.6µM*	?
CC(C)(C)C(=O)Cn1c(=O)n(CCCCCC(=O)NCc2ccc3c(c2)OCO3)c(=O)c2sccc21	nt	-15.8%	-11.1%	-4.0%	nt
COc1ccc(/C=N/Nc2nc(-c3cccc(S(=O)(=O)N4CCCC4)c3)cs2)cc1OC	-0.2	?	9.6%	?	?
Cc1ccc2[nH]c(=S)cc(C)c2c1	-1.0	0.2%	-2.4%	?	7.08µM*
N#Cc1c(N2CCCCC2)nc(N)c2c(N)nc3c(c12)CC(c1ccccc1)O3 (configuration not stated)	-11.1	11.2µM*[quencher]	14.9%	?	?
O=C1C=C(O)c2cccc(O)c2C1=O	-3.4	-13.8%	-4.6%	?	7.94µM*
COc1ccccc1C(=O)Oc1ccccc1C(=O)Nc1ccccc1	2.7	-2.1%	1.7%	-12.6%	-4.6%
COc1cc(NCc2ccc3nc(N)nc(N)c3c2C)cc(OC)c1OC	-45.9*	?	?	20µM*	nt
CCCN1CCC(=O)N(C(CSc2ccc(OC)cc2)CC(C)C)CC1 (configuration not stated)	2.3	nt	nt	nt	nt
COc1cccc2c(SCC(=O)N/N=C/c3ccc(O)cc3O)cc(C)nc12	2.1	-27.9%	-4.7%	?	28.2µM*
COc1ccc(CNC(=O)CSc2ncc(S(=O)(=O)c3ccc(Br)cc3)c(=O)[nH]2)cc1	nt	-4.2%	4.3%	-6.1%	nt
CC1(C)CNc2cc(N)ccc2S1	-10.9	14.1µM*[quencher]	?	15.8µM*	?
COc1ccc(NC(=O)c2cc(-c3ccco3)nc3ccccc23)cc1S(=O)(=O)N1CCOCC1	-10.7	?	-4.6%	?	?
N#CC1=C2SCN(Cc3ccccc3)CN2C(=O)CC1c1ccccc1F (configuration not stated)	-12.0	-16.3%	?	?	-8.4%
SMILES	Coupling enz	Tau fluor counter	Tau fibril FP	Tau ThT inhib	KDM4E inh
CCOc1ccc(NC(=O)Nc2ccc3nsnc3c2)cc1	-6.4	12.6µM*[quencher]	16.3%	14.1µM*	-8.1%
CCCCc1nc2c(c3c1C[C@H](C)OC3)CN(S(=O)(=O)c1ccc(C#N)cc1)CC2	-0.7	-5.1%[11.6 µM]	-14.5%[11.6 µM]	3.6%[11.5 µM]	6.6%[11.4 µM]
Cc1ccc(Nc2nc(-c3ccccc3)nc3ccccc23)cc1	nt	10µM*[quencher]	17.8µM*	?	nt
Cc1ccsc1/C=N/N=C1\C(=O)Nc2ccccc21	-0.1	?	9.3%	14.1µM*	-3.5%
CC(C)Cn1cc(C(=O)NCc2cccs2)c2c3ccccc3n(C)c2c1=O	0.2	-27.1%	-4.5%	10µM*	-5.3%
O=C(NCC(c1cccs1)S(=O)(=O)c1cccs1)c1ccccc1 (configuration not stated)	nt	5.6%	-8.8%	-2.9%	nt
N=c1c[n+](N2CCOCC2)[n-]o1	4.1	-20.2%	?	12.6µM*	-6.9%
CCOc1ccc(C(=O)Nc2nnc(S(=O)(=O)N(CC)c3ccccc3C)s2)cc1	nt	?	-10.0%	?	nt
O=c1oc2cc(O)ccc2cc1-c1nc2c(s1)CCc1ccccc1-2	-14.1	11.2µM*[quencher]	-18.6%	-8.6%	?
O=C1C=CC(=O)c2c(O)c(Cl)c(Cl)c(O)c21	-90.0*	3.3%	6.0%	?	5.4%
CCOc1ccc(NC(=O)Nc2cccc(C(=O)O)c2)cc1	4.5	-8.7%	5.3%	-10.7%	-19.6%
CCOC(=O)CCCNC(=O)N1CCc2nc(-c3ccccc3)c3c(c2C1)CO[C@@H](C)C3	2.4	-3.1%[11.6 µM]	0.3%[11.6 µM]	-1.1%[11.5 µM]	9.3%[11.4 µM]
O=Cc1ccc(-c2ccc(C(=O)O)cc2)o1	2.8	6.0%	-0.7%	nt	?
CCCCN(CCCNC(=O)c1cc(Nc2cccc(SC)c2)nc2ccccc12)Cc1ccccc1	nt	1.78µM*[quencher]	?	?	nt
C[n+]1nc(Nc2cccc3ccccc23)sc1-c1ccc(C(=O)O)cc1	0.6	-16.7%	-4.5%	?	8.91µM*
Oc1ccc(N2CCN(c3ncnc4sc(-c5ccccc5)cc34)CC2)cc1	1.0	?	?	?	15.8µM*
Cc1ccc(Cn2cc(C(=O)c3ccc4c(c3)OCO4)c(=O)c3cc(C)ccc32)cc1	nt	-6.4%	1.4%	-2.7%	nt
O=C1/C(=C\c2ccco2)SC(=S)N1c1ccc(O)cc1	-20.1	?	-8.9%	17.8µM*	?
O=c1cnnc(N/N=C/c2ccccn2)[nH]1	-17.9	-0.7%	3.9%	nt	3.55µM*
O=C(Nc1ccc2c(c1)OCO2)c1cccs1	-21.8	-12.1%	0.3%	-11.1%	8.8%

Screens deposited in PubChem BioAssay by National Center for Advancing Translational Sciences (NCATS).
